# Source: PubChem BioAssay (National Center for Advancing Translational Sciences (NCATS))
# Shown are actives, neighbours in structure and some others; about 3.3% of the full set was active somewhere.
# PNC inhibitor: High Content Assay for Compounds that inhibit the Assembly of the Perinucleolar Compartment | activity change (PNC), negative = inhibition, % at 10 µM | PC3M PTB-GFP, PNC prevalence imaging, 16 h; stronger effect = lower value | AID 2417, 2010 | 140,000 tested, 3.1% active;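 active = readout at or below -70, meaning at least 70% loss of cells showing the perinucleolar compartment, a nuclear body marking cancer cells; inconclusive = readout between -30 and a set limit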
#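 Compounds are pinned in duplicate onto adhered PC3M cells stably expressing GFP-tagged PTB and incubated 16 h at 37 C. Cells are then fixed, nuclei stained with Hoechst, and PNC-positive cells counted.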
# ALOX12 inhib: qHTS Assay for Inhibitors of 12-hLO (12-human lipoxygenase); Polyunsaturated fatty acid lipoxygenase ALOX12 (Homo sapiens), P18054; purified 12-hLO, xylenol orange hydroperoxide absorbance; Potency, µM (doses to about 57.1 µM), most hits filed as inhibitors; 150,000 tested, 0.12% active; AID 1452, 2008; also: nearly all actives have a fitted effect of over 55% in size
# Target sequence (P18054 whole entry, looked up): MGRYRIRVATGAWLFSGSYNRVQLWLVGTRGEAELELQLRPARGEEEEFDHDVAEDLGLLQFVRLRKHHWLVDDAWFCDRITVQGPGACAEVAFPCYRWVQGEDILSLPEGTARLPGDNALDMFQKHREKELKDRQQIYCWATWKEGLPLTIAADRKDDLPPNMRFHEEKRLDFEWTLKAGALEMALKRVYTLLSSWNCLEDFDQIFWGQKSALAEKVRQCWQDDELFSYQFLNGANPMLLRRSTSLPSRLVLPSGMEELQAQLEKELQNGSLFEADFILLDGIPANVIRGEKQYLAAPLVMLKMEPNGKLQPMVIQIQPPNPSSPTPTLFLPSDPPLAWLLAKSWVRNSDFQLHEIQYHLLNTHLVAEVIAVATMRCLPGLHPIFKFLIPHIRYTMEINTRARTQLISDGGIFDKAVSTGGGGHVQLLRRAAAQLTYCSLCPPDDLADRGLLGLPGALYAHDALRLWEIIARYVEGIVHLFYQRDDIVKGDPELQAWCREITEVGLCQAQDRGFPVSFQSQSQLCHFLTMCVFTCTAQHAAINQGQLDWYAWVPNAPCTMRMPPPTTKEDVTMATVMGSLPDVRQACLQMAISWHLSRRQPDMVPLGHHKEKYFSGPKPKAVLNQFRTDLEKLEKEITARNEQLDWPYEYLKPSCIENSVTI
#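 Hydroperoxide formation by human 12-lipoxygenase from 40 uM arachidonic acid was followed colorimetrically via ferric-xylenol orange complex, using the 573/405 nm absorbance ratio. Enzyme concentration was 150 nM, with 30 min reaction at room temperature.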
# HTT ATP protect: qHTS Multiplex Assay to Identify Dual Action Probes in a Cell Model of Huntington: Cytoprotection (ATP) | PC12 HTT-Q103 induced, cytoprotection, ATP luminescence, 40 h | Potency, µM (series often up to 56.4 µM), actives largely listed as activators | 230,000 tested, 0.14% active; also: nearly all actives have a fitted effect of over 45% in size
#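 Compounds added alongside 100 nM tebufenozide, which induces toxic Q103 huntingtin exon 1-GFP in stable PC12 cells; surviving cells quantified by luminescent ATP measurement. Medium: phenol red-free DMEM, 5% equine and 5% calf serum.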
# NPSR antagonist: qHTS Assay for Antagonists of the Neuropeptide S Receptor: cAMP Signal Transduction | Potency, µM (titrated, usually from 38.3 µM), hits mostly inhibitors | 220,000 tested, 1% active | Q6W5P4 | CHO-NPSR cells, cAMP TR-FRET, antagonist mode | AID 1461, 2008; also: nearly all actives have a fitted effect of over 50% in size
# HTT aggregate: qHTS Multiplex Assay to Identify Dual Action Probes in a Cell Model of Huntington: Aggregate Formation (GFP). Potency, µM (highest dose often 46.1 µM), most hits filed as inhibitors. 220,000 tested, 1.1% active. AID 1688, 2009. PC12 HttQ103-GFP aggregates, Acumen cytometry, 40 h; also: nearly all actives have a fitted effect of over 60% in size
#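 PC12 cells with ecdysone-inducible HTT exon1 Q103-GFP, induced by 100 nM tebufenozide, given compounds in a concentration series. GFP aggregates (1–25 um, 6 SD above background) counted in lysates by laser-scanning cytometry, 488 nm excitation.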
# IMPase inh: qHTS Assay for Identifying the Cell-Membrane Permeable IMPase Inhibitors; Inositol monophosphatase 1 (Rattus norvegicus), P97697; CHO-M1 cells, IP1 accumulation, HTRF TR-FRET ratio; inhibition (IP1 accumulation), % at 46.1 µM; 120,000 tested, under 10 active; AID 901, 2007; active = well fitted curve in the direction sought with a large enough effect in the signal ratio, not every such curve was filed as active; inconclusive = small, poorly fitted or top-dose-only effect, or a change in a side signal; inactive = no such curve, though single readings can be large or run the other way; the % refers to the signal ratio;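 also: cells stimulated with carbachol in lithium chloride buffer; higher means more IMPase inhibition seen as more IP1 and lower FRET ratio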
#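 Carbachol-driven Gq signalling in CHO-M1 cells (2000/well) generates IP1. Compounds that block IMPase raise IP1 and so reduce the FRET signal from Eu-anti-IP1 and d2-IP1 after a 10 min room-temperature lysis.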
# Numbers stand for hits; n = inactive; u = inconclusive; x = no result given; ! = repeats disagree; [ ] = another dose, or the depositor's remark. Unless noted, calls follow the shape of the dose curve; as a rule, active = well fitted curve in the direction sought with a large enough effect; inconclusive = small, poorly fitted or top-dose-only effect, or another doubt; inactive = no such curve, though single readings can be large; an effect the other way counts as inactive or inconclusive.
SMILES,PNC inhibitor,ALOX12 inhib,HTT ATP protect,NPSR antagonist,HTT aggregate,IMPase inh
Cc1c(C(N)=O)cc([N+](=O)[O-])cc1[N+](=O)[O-],x,n,u,x,n,x
Cc1onc(-c2ccccc2)c1NC(=O)Nc1ccc(OC(F)F)cc1,x,x,n[10 µM],n,n[9.22 µM],x
CN(C(=O)CCc1nc2ccccc2s1)c1ccccc1,-112,n,n[10 µM],n,n,n
C=CC[n+]1c(/C=C2\C=Cc3cc(C)ccc3N2CC)ccc2ccccc21,x,x,n,n,3.2µM,x
CCC(Sc1nnc2c(n1)[nH]c1ccccc12)C(=O)Nc1ccccc1OC (stereo not drawn),x,x,x,x,x,n
CC(=O)NC(c1ccccc1)c1cc([N+](=O)[O-])c2cccnc2c1O (stereo not drawn),x,x,n[10 µM],n,2.82µM,x
COc1ccc(C(C)(C)C)cc1NC(=O)c1c(C)noc1C,u,n,n,n,0.562µM,n
NC(=O)c1ccc([N+](=O)[O-])cc1,x,n,n,x,x,x
COC(=O)CON1C(=O)c2ccccc2C1=O,n,n,n,n,n,n
CCOC(=O)c1nc(N)c(C(=O)OCC)[nH]1,u,n,n,n,3.55µM,n
CCC1=C2CC[C@H]3C(=O)N(c4ccccc4)C(=O)[C@H]3[C@H]2[C@@]2(Cc3ccccc3)C(=NCCc3c[nH]c4ccccc34)OC(=O)N2C1=O,x,n,n,x,x,x
COC(=O)c1cc(=O)[nH]c(=O)[nH]1,x,n[11.4 µM],n[10 µM],x,x,x
O=C(CN1CCOCC1)N1N=C(c2cccs2)CC1c1cccs1 (stereo not drawn),x,x,n[10 µM],n,n[9.22 µM],x
CCS(=O)(=O)c1ccc(OC)c(N=Nc2ccc(O)c3ncccc23)c1,x,x,n,n,7.94µM,x
COc1ccc(Nc2nc(N3CCCCC3)c3ccccc3n2)cc1,u,u,n,u,18µM,n
NC(=O)Nc1ccc(Nc2ccccc2)cc1,x,x,n[10 µM],n[7.67 µM],n[9.22 µM],x
S=C(NCCN1CCOCC1)N/N=C/c1c2ccccc2cc2ccccc12,-81,n,n,u,u,n
COc1ccc(NC(=O)CSc2ccc3c4c(cccc24)C(=O)c2ccccc2-3)cc1,n,n,n,n,u,n
O=c1c2ccccc2sn1-c1ccccc1,n,12.6µM,n,u,n,n
CCOC(=O)c1c(N)sc(C(=O)N2CCOCC2)c1C,-100,n,n[10 µM],n,n,n
C=C[C@@]1(C)CC(=O)[C@@]2(O)[C@@]3(C)[C@@H](O)CCC(C)(C)[C@@H]3[C@H](OC(=O)CCN(C)C)[C@H](OC(C)=O)[C@@]2(C)O1,x,n,40µM,x,x,n
CCOC(=O)c1cccc(NC(=O)CSc2nc3ccccc3c(=O)n2CC)c1,-93.6,n,n[10 µM],n,n,n
O=C(Nc1c(-c2ccccc2)nc2ccccn12)c1ccco1,-82,n,n[10 µM],n,n,n
CC1CCN(C(=O)CSc2nc3ccccc3c(=O)n2Cc2ccc3c(c2)OCO3)CC1,n,n,n,u,u,n
COc1ccc(-c2noc(CN(C)S(=O)(=O)c3ccc(Cl)cc3)n2)cc1OC,-92,n,n,n,u,n
SMILES,PNC inhibitor,ALOX12 inhib,HTT ATP protect,NPSR antagonist,HTT aggregate,IMPase inh
CCN(CC)c1nc2n(c(=S)n1)CCS2,-88,n,n,n,n[9.22 µM],n
CCc1nnc(NC(=O)c2ccc(S(=O)(=O)N(CCOC)CCOC)cc2)o1,n,n,n,n,n,n
NC(=O)c1ccc(NC(=O)c2cnc3ccccc3n2)cc1,x,x,n[10 µM],n,n[9.22 µM],x
Cn1c2ccccc2c2ncn(CCN3CCOCC3)c(=O)c21,-87.2,n,n,n,n,n
Cc1csc(NC(=O)C2CC(=O)N(Cc3ccco3)C2)n1 (stereo not drawn),x,x,1.1µM,n,0.63µM,x
N#Cc1c(/N=C/c2ccc(Br)s2)sc2c1CCC2,-100,n,n[10 µM],n,n,n
Cc1cc(C)nc(/N=C(/NC(=O)Nc2ccc(Cl)c(Cl)c2)Nc2cccc(Cl)c2)n1,-113,n,n[10 µM],n,n,n
O=c1nc(Nc2ccc(Br)cc2)sc2ccc([N+](=O)[O-])cc12,x,x,n[10 µM],n,n[9.22 µM],x
Cc1cc(NC(c2cccnc2)c2ccc3cccnc3c2O)no1 (stereo not drawn),n,n,n,n,u,n
O=S(=O)(CC(CN1CCCC1)N1CCCC1)c1ccc2ccccc2c1 (stereo not drawn),-100,n,u,n,u,n
CCCCc1nc2ccccc2c(NC(=O)CNC(C)(C)C)c1CCC,n,n,n,n,n,n
COc1ccccc1CC(=O)N1CCN(c2cccc(C(F)(F)F)c2)CC1,n,n,n[10 µM],n,13µM,n
COc1ccc(-n2c(SCC(=O)NCc3ccco3)nc3c([nH]c4ccccc43)c2=O)cc1,-108,n,n[10 µM],n,n,n
CC(CC(=O)O)(CC(=O)O)C(=O)O,x,n[11.4 µM],n[10 µM],x,x,x
Cc1c(C(Nc2ccccn2)c2ccc(Cl)cc2)c(=O)n(-c2ccccc2)n1C (stereo not drawn),n,n,n,n,n,n
Cc1nc2cc(C(=O)O)ccc2n1C1CCCCC1,-100.0,n,n[10 µM],n,n,n
Cc1ccc(/C=C2/SC(=O)NC2=S)o1,x,x,n,12.6µM,n,x
C=CCNC(=S)N/N=C(\C)c1ccccn1,u,n,n[10 µM],n,3.5µM,n
CCN(CC)C(=O)c1ccc(S(=O)(=O)NCc2cccnc2)cc1,n,n,n[10 µM],n,11µM,n
O=C(Nc1nnc(-c2ccc(F)cc2)o1)c1cccc([N+](=O)[O-])c1,x,x,n,n,5.6µM,x
CCCS(=O)(=O)N1CCN(C(=O)COc2ccc(-c3ccccc3)cc2)CC1,-88,n,n,n,n,n
Cc1ccc(-c2nc(NC(=O)CSc3nnc(C)s3)ns2)cc1,n,n,n,n,u,n
COC(=O)c1c[nH]n2c(=O)c(Cc3ccc(F)cc3Cl)c(C)nc12,n,n,n[0.074 µM],n,18µM,n
Nc1ccc(Nc2ccccc2N)cc1,n,n,n[10 µM],n,n,n
C[C@@]12CCC[C@H]1C1CC[C@H]3C[C@H](O)CC[C@]3(C)C1CC2 (stereo partly drawn),x,x,n,x,x,x
SMILES,PNC inhibitor,ALOX12 inhib,HTT ATP protect,NPSR antagonist,HTT aggregate,IMPase inh
O=C(CN1C(=O)CSc2ccccc21)N1CCc2ccccc21,-89.8,n,n[1.9 µM],n,n,n
NS(=O)(=O)c1cc(Br)c(N=Nc2ccc(O)c3ncccc23)c(Br)c1,x,n[11.4 µM],n[10 µM],x,x,x
O=C(C1CC(=O)N(C2CCCC2)C1)N1CCN(c2ccccc2F)CC1 (stereo not drawn),n,n,n,n,n,n
O=[N+]([O-])c1cc(Cc2cc([N+](=O)[O-])c3cccnc3c2O)c(O)c2ncccc12,x,n[11.4 µM],n[10 µM],x,x,x
CC(C)(C)C(=O)Cn1c(=N)n(Cc2ccccc2Cl)c2ccccc21,n,n,n[10 µM],n,n,n
C=CCOC(=O)C(C(=O)CC)C(NC(=O)OC)c1ccc(F)cc1 (stereo not drawn),x,x,n[10 µM],x,x,x
